The structures appear in SMILES notation. Values joined by “and” are separate entries in the source; they are usually repeats but may differ in a detail not shown here. Equal values may be shown once. Active and inactive are the calls of the source.

The test system of assay [1] is Plasmodium falciparum Sir2 (PF13_0152, Sir2A). In words: Plasmodium falciparum Sir2A binding compounds – biochemical, small-molecule microarray, 635 nm fluorescence, primary screen (AID 1098).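 Note: score merges spot fluorescence intensity with its signal-to-noise ratio.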 The note with it: fluorescence 635 nm, higher = more signal.
Assay [2] can be described thus: probe aDKK1 binding to arrayed compounds – biochemical, biotinylated probe, 635/667 nm fluorescence, primary screen (AID 1099).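 Note: score merges 667nm spot fluorescence with signal to noise across triplicate slides.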 The conditions noted are these: higher = more signal; small-molecule microarray, probe aDKK1, fluorescence unless noted.
Assay [3] is described as follows: probe aCHRDL2 binding to arrayed compounds – biochemical, biotinylated probe, 635/667 nm fluorescence, primary screen (AID 1100). The note with it: higher = more signal; small-molecule microarray, probe aCHRDL2, fluorescence unless noted.
Assay [4] can be described thus: change in splice reporter luminescence, either direction, cell-based, HEK293, spliceosome inhibition project, primary screen (AID 1101).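 Note: HEK293 cells carrying a splicing-competent luciferase reporter gene; test concentration not given here.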 The conditions noted are these: HEK293 splicing luciferase reporter, 24 h; higher = more signal, called active from +8 up or from −8 down unless noted. (In general: Reporter assays use an easily measured gene product as a stand-in for the process of interest.)

Assay [5] has as its target Fibroblast growth factor 10 (Homo sapiens) (UniProt O15520). In words: compounds binding fibroblast growth factor 10 – biochemical, small-molecule microarray, 635 nm fluorescence, primary screen (AID 1102). The conditions noted are these: FGF10 binding, fluorescence 635 nm, higher = more signal.
For assay [6], the system named is glycogen synthase kinase-3 (GSK3A per assay name; protocol says GSK3B). The experiment in a line: compounds binding glycogen synthase kinase-3 – biochemical, small-molecule microarray, 635 nm fluorescence, GSK3A, primary screen (AID 1103). Note: the record names both GSK3A and GSK3B. The conditions noted are these: fluorescence 635 nm, higher = more signal.
For assay [7], the target named is Epidermal growth factor receptor (Homo sapiens) (UniProt P00533). The experiment in a line: compounds binding epidermal growth factor receptor – biochemical, small-molecule microarray, 635 nm fluorescence, primary screen (AID 1104).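 Note: score merges 667 nm emission intensity with spot signal to noise over triplicate slides.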 The conditions noted are these: EGFR binding, higher = more signal.
Epidermal growth factor receptor (Homo sapiens), sequence (P00533 whole entry, looked up): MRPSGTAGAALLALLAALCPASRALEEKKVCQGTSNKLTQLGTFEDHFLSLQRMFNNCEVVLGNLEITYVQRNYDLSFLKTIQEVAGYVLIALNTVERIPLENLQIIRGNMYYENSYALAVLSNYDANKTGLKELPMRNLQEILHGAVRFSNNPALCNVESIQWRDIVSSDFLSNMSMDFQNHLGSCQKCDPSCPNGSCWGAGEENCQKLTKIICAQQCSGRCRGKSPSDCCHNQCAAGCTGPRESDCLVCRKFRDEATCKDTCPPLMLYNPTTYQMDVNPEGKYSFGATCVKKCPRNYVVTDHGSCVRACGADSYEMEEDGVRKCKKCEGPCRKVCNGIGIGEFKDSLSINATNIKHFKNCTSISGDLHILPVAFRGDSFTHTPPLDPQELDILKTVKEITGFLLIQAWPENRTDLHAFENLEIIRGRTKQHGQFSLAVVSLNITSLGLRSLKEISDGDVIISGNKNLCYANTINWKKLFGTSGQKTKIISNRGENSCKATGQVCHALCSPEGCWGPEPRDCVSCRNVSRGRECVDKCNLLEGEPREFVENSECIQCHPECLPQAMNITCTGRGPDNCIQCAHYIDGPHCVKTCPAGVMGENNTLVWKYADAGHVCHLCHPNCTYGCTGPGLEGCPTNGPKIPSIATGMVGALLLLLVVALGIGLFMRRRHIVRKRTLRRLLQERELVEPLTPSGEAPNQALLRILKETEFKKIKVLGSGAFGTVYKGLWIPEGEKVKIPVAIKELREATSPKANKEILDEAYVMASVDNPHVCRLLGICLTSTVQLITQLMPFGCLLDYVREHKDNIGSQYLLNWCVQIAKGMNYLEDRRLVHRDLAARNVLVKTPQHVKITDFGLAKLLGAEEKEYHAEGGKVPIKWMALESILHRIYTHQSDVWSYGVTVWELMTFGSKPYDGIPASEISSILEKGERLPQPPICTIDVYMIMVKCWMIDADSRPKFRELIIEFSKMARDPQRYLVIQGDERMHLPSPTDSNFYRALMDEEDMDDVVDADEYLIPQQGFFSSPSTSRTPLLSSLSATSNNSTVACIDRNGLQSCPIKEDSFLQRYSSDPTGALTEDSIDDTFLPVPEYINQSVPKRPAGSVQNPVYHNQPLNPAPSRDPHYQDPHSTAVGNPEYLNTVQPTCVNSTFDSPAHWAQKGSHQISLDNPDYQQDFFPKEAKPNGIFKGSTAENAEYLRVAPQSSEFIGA
Assay [8] addresses Follistatin-related protein 3 (Homo sapiens) (UniProt O95633). The experiment in a line: compounds binding follistatin-related protein 3 – biochemical, small-molecule microarray, 635 nm fluorescence, primary screen (AID 1105).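 Note: score merges emission near 667 nm and signal to noise per printed spot across three slides.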 The note with it: FSTL3 binding, higher = more signal.
Assay [9] has as its target Dickkopf-related protein 1 (Homo sapiens) (UniProt O94907). In words: small molecules binding DKK1 protein – biochemical, small-molecule microarray, 635 nm fluorescence scan, primary screen (AID 1106).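 Note: score merges emission near 667 nm with signal to noise over three replicate slides.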 The conditions noted are these: higher = more signal.
In assay [10] the test system is Inhibin beta A chain (activin A). The experiment in a line: small molecules binding activin A – biochemical, small-molecule microarray, 635 nm fluorescence scan, primary screen (AID 1107).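 Note: mouse activin A protein probed at 4.33 µg/mL on printed slides; score merges bound-protein fluorescence near 667 nm with spot signal-to-noise.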 The conditions noted are these: INHBA, higher = more signal.
Assay [11] deals with Human papillomavirus type 1a protein E7 (residues 44-93). The experiment in a line: small molecules binding HPV E7 44-93 – biochemical, small-molecule microarray, residues 44-93, 635 nm fluorescence, primary screen (AID 1108).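 Note: E7 fragment applied at 1 µg/mL in TBST for 1 h at 4 C; score combines spot fluorescence with its signal to noise ratio.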 The conditions noted are these: fluorescence 635 nm, higher = more signal.
Assay [12] can be described thus: hepatitis C replication reporter changes, two-sided – Huh7 cells, luciferase reporter, HCV replication inhibitor project, primary screen (AID 1109).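 Note: huh7 hepatoma cells harbouring a luciferase neomycin HCV replicon reporter; luciferase luminescence as measure of HCV replicon replication; test concentration not given here.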 The conditions noted are these: Huh7 HCV replicon luciferase reporter, 48 h; higher = more signal.
Assay [13] has as its target Left-right determination factor 2 (Homo sapiens) (UniProt O00292). In words: small molecules binding LEFTY2 protein – biochemical, small-molecule microarray, 635 nm fluorescence scan, primary screen (AID 1110). The conditions noted are these: higher = more signal.
Assay [14] deals with Calmodulin-1 (Homo sapiens) (UniProt P0DP23). In words: small molecules binding calmodulin-1 with EGTA – biochemical, small-molecule microarray, Cy5-labelled CALM1, profiling panel (AID 1111).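 Note: labelled calmodulin applied in Tris saline Tween buffer holding calcium plus EGTA and DTT.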 The conditions noted are these: Cy5-CALM1 binding fluorescence, higher = more signal.
Assay [15] has the same target. In words: small molecules binding Ca-loaded calmodulin-1 – biochemical, small-molecule microarray, Cy5-labelled CALM1, plus calcium, artefact control for SMM control-protein annotation, profiling panel (AID 1112).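 Note: score merges spot fluorescence with signal to noise from triplicate slides.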 The note with it: Cy5-CALM1 binding fluorescence, higher = more signal.
Assay [16] in a line: probe aWnt5a binding to arrayed compounds – biochemical, biotinylated probe, 635/667 nm fluorescence, primary screen (AID 1113).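 Note: score merges 667 nm fluorescence intensity with signal-to-noise per printed feature.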 The conditions noted are these: higher = more signal; small-molecule microarray, probe aWnt5a, fluorescence unless noted.
Assay [17] in a line: probe aShh binding to arrayed compounds – biochemical, biotinylated probe, 635/667 nm fluorescence, primary screen (AID 1114).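 Note: probe is biotin-labelled aShh protein from a stem cell growth factor screen; measures binding of labelled protein to compounds printed on the slide; score merges feature fluorescence at 667 nm with signal-to-noise.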 The note with it: higher = more signal; small-molecule microarray, probe aShh, fluorescence unless noted.
A short description of assay [18]: probe aNog binding to arrayed compounds – biochemical, biotinylated probe, 635/667 nm fluorescence, primary screen (AID 1115).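 Note: probe is biotinylated aNog protein used at 0.15 µg/mL for 1 h at 4 C; z-score combines 667 nm fluorescence of each spot with its signal to noise.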 The note with it: higher = more signal; small-molecule microarray, probe aNog, fluorescence unless noted.
Assay [19] concerns the target Torsin-1A-interacting protein 1 (Homo sapiens) (UniProt Q5JTV8). The experiment in a line: compound microarray binding of lysate hLAP1 – cell lysate, small-molecule microarray, COS7 lysate, 635/667 nm fluorescence, primary screen (AID 1116). The conditions noted are these: 635 nm fluorescence, higher = more signal.
Assay [20] concerns the target Alpha-bungarotoxin (Bungarus multicinctus) (UniProt P60615). In words: compounds binding labelled alpha-BTX control protein – biochemical, small-molecule microarray, Alexa647 label, 635/667 nm fluorescence, artefact control for SMM control protein annotation, profiling panel (AID 1117). The note with it: alpha-BTX-A647 binding fluorescence, higher = more signal.

Dickkopf-related protein 1 (Homo sapiens), sequence (O94907 whole entry, looked up): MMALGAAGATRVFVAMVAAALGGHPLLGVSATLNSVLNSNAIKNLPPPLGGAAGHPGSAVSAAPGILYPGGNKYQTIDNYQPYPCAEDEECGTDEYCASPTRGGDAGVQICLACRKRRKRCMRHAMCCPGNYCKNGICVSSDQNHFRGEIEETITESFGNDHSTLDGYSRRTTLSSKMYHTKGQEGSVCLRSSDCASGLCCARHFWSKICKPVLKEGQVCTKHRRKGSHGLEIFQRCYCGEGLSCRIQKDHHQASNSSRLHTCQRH
Left-right determination factor 2 (Homo sapiens), sequence (O00292 whole entry, looked up): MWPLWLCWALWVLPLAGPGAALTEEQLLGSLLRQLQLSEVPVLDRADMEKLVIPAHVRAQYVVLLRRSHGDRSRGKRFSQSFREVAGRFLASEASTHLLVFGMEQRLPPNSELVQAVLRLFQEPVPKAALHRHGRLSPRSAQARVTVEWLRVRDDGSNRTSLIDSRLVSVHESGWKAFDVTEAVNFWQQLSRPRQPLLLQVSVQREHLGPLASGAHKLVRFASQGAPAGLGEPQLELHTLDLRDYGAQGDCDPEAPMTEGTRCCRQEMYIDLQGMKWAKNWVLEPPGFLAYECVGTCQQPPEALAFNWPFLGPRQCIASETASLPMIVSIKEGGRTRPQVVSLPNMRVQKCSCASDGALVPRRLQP
Follistatin-related protein 3 (Homo sapiens), sequence (O95633 whole entry, looked up): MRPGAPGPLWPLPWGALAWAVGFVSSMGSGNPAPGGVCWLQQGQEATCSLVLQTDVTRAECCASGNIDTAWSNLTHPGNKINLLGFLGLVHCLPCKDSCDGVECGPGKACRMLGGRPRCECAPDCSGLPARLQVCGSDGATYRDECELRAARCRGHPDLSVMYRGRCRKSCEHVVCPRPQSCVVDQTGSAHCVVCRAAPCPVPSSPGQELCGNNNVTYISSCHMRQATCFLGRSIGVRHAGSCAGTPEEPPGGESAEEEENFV
Fibroblast growth factor 10 (Homo sapiens), sequence (O15520 whole entry, looked up): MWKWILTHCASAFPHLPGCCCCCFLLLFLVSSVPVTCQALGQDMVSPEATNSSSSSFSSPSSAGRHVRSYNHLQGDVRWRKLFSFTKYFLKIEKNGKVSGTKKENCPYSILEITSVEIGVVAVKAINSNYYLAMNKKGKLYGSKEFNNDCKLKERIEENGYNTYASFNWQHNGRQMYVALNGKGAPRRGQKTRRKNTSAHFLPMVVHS
Torsin-1A-interacting protein 1 (Homo sapiens), sequence (Q5JTV8 whole entry, looked up): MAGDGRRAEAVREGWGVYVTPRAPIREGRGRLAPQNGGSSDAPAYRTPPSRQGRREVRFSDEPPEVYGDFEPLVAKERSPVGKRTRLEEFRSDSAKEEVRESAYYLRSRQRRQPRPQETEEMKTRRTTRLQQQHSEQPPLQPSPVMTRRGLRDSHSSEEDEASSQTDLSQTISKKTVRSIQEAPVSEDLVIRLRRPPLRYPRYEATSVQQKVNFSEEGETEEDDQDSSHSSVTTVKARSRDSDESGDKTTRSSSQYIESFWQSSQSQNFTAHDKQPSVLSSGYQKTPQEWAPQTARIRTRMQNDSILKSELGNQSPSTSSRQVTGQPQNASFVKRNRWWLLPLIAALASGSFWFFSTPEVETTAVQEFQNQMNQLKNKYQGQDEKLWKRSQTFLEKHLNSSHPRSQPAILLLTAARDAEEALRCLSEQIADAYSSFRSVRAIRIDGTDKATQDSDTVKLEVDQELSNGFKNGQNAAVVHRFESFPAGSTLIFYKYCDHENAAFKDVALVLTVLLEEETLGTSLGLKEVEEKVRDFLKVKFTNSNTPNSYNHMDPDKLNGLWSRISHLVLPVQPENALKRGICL
Alpha-bungarotoxin (Bungarus multicinctus), sequence (P60615 whole entry, looked up): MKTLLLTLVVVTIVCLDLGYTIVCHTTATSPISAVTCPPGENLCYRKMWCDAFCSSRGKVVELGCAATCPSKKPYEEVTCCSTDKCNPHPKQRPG

In the case of `CC1N(P(=O)(c2ccccc2)c2ccccc2)CC(O)(c2ccccc2)CC12CC2` (stereo not given), the composite z-score in [1] was 0.639 and 0.752; in [2] it was -0.135 and 1; in assay [3], 0.938 and 1.14; in assay [5], -0.115 and 0.145; in assay [6] it was -0.0785 and -0.283; in [7], -0.678 and 0.158. Besides, the composite z-score was -1.67 and -0.931 in [8]; -0.657 and -0.814 in assay [9]; 0.388 and 1.1 in assay [10]; 1.36 and 0.0155 in assay [11]; -1.22 and 0.326 in [13]; -0.0346 and 1.63 in [14]. The composite z-score is 0.595 and 1.02 in assay [15]; 0.151 and -0.131 in [16]; 0.535 and 0.377 in [17]; 0.915 and 1.68 in [18]; 1.23 and 1.28 in assay [19]; -0.914 and -0.0679 in assay [20]. Also, the z-score in [4] was 0.255 (inactive) and -4.15 (inactive); in assay [12], -0.421 and -1.5.
As to `CCOC(=O)[C@H]1CC=C2C(=O)Oc3ccc(Br)cc3[C@@H]21`, the composite z-score is 1.07 in assay [1]; -0.0951 in assay [2]; 0.667 in [3]; -0.79 in assay [5]; 0.254 in assay [6]; -1.34 in [7]. The composite z-score in assay [8] is -1.51; in assay [9], -1.48; in assay [10], -1.85; in assay [11] it was 0.891; in assay [13], -1.91; in [14] it was 1.27. Moreover, the composite z-score is 0.0172 in [15]; -0.0118 in assay [16]; 0.151 in assay [17]; 0.884 in assay [18]; 0.501 in assay [19]; 1.65 in assay [20]. Also, the z-score was 0.123 (inactive) in assay [4] and -3.69 in [12].
For `CN1CCC(c2ccc(CO)cc2)=CC1C1CC1` (stereo not given), the composite z-score in assay [1] was 0.262; in [2] it was -0.368; in assay [3], -0.49; in assay [5], 0.179; in [6], -0.107; in [7], 0.388. In addition, the composite z-score in [8] was -0.196; in assay [9], 0.429; in assay [10], 0.939; in assay [11], 0.0996; in [13], 0.163; in assay [14], -0.257. Besides, the composite z-score in [15] was -0.691; in assay [16], -0.208; in assay [17] it was -0.0474; in assay [18], -0.198; in [19] it was -0.0443; in [20], 0.0005. Besides, the figures for the z-score in assay [4] and in assay [12] were 0.596 (inactive) and -0.954, respectively.
As to `COc1cc2c(cc1O)C(C)N(C)CC2` (stereo not given), the composite z-score was -0.528 in [1]; 0.0766 in assay [2]; 0.34 in assay [3]; -0.0182 in [5]; -0.951 in assay [6]; -0.855 in assay [7]. Moreover, the composite z-score in assay [8] was -0.205; in assay [9], -0.227; in [10] it was 0.953; in [11] it was -1.75; in [13], -0.603; in assay [14], 1.58. For the same compound, the composite z-score was 1.24 in assay [15]; 0.0017 in assay [16]; -0.0769 in assay [17]; -0.343 in [18]; 0.0049 in assay [19]; -0.613 in assay [20]. Besides, the z-score in assay [4] is 0.844 (inactive); in [12], 0.569.
Turning to `C=C(CC1(CNP(=O)(c2ccccc2)c2ccccc2)CC1)c1ccccc1`, the composite z-score in assay [1] was 1.34; in assay [2], 0.19; in assay [3], 0.752; in assay [5], 0.213; in assay [6], -0.383; in [7] it was 0.187. Moreover, the composite z-score is -0.77 in assay [8]; -0.542 in [9]; 1.16 in assay [10]; -0.872 in [11]; 0.165 in [13]; 1.22 in assay [14]. Also, the composite z-score in assay [15] is 0.442; in assay [16], 0.0597; in [17], -0.273; in assay [18], 1.01; in [19] it was 0.836; in assay [20], -0.108. In addition, the z-score was -0.937 (inactive) in assay [4] and -1 in assay [12].
With `C[C@H]1O[C@H]2C3=C(C(=O)[C@@H]4O[C@@H]4[C@@H]3O)[C@@H]1[C@@H]1[C@@H](C)OC=C3[C@@H](O)[C@H]4O[C@H]4C(=O)[C@]312`, the composite z-score in assay [1] was -0.373; in [2] it was -0.416; in [3], -0.399; in [5], -0.131; in [6] it was -0.572; in assay [7] it was -0.132. The composite z-score was -0.727 in assay [8]; 0.133 in [9]; 0.38 in assay [10]; -1.18 in [11]; -0.107 in assay [13]; -0.806 in assay [14]. In addition, the composite z-score in [15] is -0.447; in assay [16] it was -0.125; in [17] it was -0.0553; in assay [18] it was -0.252; in assay [19], -0.404; in assay [20] it was 0.411. For the same compound, the z-score was -1.89 (inactive) in [4] and -2.57 in assay [12].
As to `CCCC=C(CCC)[C@@H](NP(=O)(c1ccccc1)c1ccccc1)c1ccccc1`, the composite z-score is 0.381 in [1]; -0.17 in [2]; 0.0101 in [3]; 0.657 in assay [5]; 0.79 in [6]; 0.187 in [7]. In addition, the composite z-score in assay [8] was 0.344; in [9], -0.151; in assay [10] it was 0.411; in [11], 1.28; in assay [13], 0.943; in [14], 1.94. The composite z-score in [15] is 0.42; in assay [16], 0.208; in assay [17], -0.106; in assay [18], -0.519; in assay [19], 0.275; in assay [20] it was 0.44. Further, the z-score was -1.55 (inactive) in assay [4] and -1.39 in [12].
In the case of `c1ccc(-c2cc3c(nc2-c2ccccc2)CCNC3)cc1`, the composite z-score in assay [1] was 0.035; in assay [2], -0.193; in assay [3], -0.165; in assay [5], -0.757; in [6] it was -0.598; in assay [7], -0.0212. For the same compound, the composite z-score in [8] is -0.419; in assay [9], -0.419; in assay [10], 1.09; in assay [11], -0.903; in assay [13], 0.0196; in [14] it was -0.198. Besides, the composite z-score in assay [15] was -0.0533; in [16] it was -0.184; in [17], -0.0626; in [18] it was 0.0459; in [19], -0.19; in [20], 0.913. For the same compound, the z-score in assay [4] was -0.326 (inactive); in assay [12] it was -1.32.

These data come from PubChem BioAssay.
